How the values were obtained:
Details in all cases: concentration: 1 μM,replicates: in singlicate; n = 1
[1] = system: T1, SNARK
T1 construct: gene NUAK2

[2] = system: SNRK
[3] = system: SRC
[4] = system: SRMS
[5] = system: SRPK1
[6] = system: SRPK2
[7] = system: SRPK3
[8] = system: STK16
[9] = system: STK33
[10] = system: STK35
[11] = system: STK36
[12] = system: STK39
[13] = system: SYK
[14] = system: SgK110
[15] = system: T2, TAK1
T2 construct: gene MAP3K7

[16] = system: TAOK1
[17] = system: TAOK2
[18] = system: TAOK3
[19] = system: TBK1
[20] = system: TEC
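Also: KINOMEscan kinase panel screen.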

Compound | %Inh [1] | %Inh [2] | %Inh [3] | %Inh [4] | %Inh [5] | %Inh [6] | %Inh [7] | %Inh [8] | %Inh [9] | %Inh [10] | %Inh [11] | %Inh [12] | %Inh [13] | %Inh [14] | %Inh [15] | %Inh [16] | %Inh [17] | %Inh [18] | %Inh [19] | %Inh [20]
COC(=O)c1cccc(NC(=O)NC2CCN(c3ccnc(Nc4cc(OC)c(OC)c(OC)c4)n3)C2)c1 (stereo not drawn) [GSK1379767] | 21% | 0% | 19% | 0% | 35% | 45% | 4% | 61% | 0% | 0% | 0% | 5% | 34% | 0% | 12% | 0% | 0% | 0% | 32% | 0%
CN1CCN(CCCNc2nccc(-c3c(-c4ccc(F)cc4)nn4cc(C(N)=O)ccc34)n2)CC1 [GW622475] | 14% | 0% | 19% | 0% | 43% | 0% | 1% | 25% | 26% | 0% | 98.9% | 23% | 11% | 7% | 29% | 13% | 0% | 10% | 0% | 8%
Cl.c1ccc(Oc2ccc(Nc3ccnc4cc(-c5ccc(CN6CCNCC6)o5)ccc34)cc2)nc1 [GW567142] | 14% | 0% | 34% | 89% | 0% | 7% | 0% | 0% | 24% | 57% | 0% | 1% | 0% | 0% | 3% | 0% | 0% | 0% | 25% | 26%
C[C@@H]1CCN(C(=O)N2CCCC2)C[C@@H]1N(C)c1ncnc2[nH]ccc12 | 61% | 18% | 0% | 0% | 8% | 3% | 14% | 0% | 0% | 0% | 7% | 0% | 21% | 73% | 43% | 0% | 0% | 0% | 64% | 0%
CC(C(=O)NC1CCN(c2ccnc(Nc3ccc(F)cc3)n2)C1)c1ccc(Cl)cc1 (stereo not drawn) [GSK1379713] | 0% | 0% | 0% | 0% | 20% | 0% | 18% | 0% | 5% | 0% | 0% | 0% | 30% | 13% | 0% | 0% | 0% | 0% | 0% | 0%
Cn1ccc2ncnc(Oc3ccc(NC(=O)Nc4cccc(C(F)(F)F)c4)c(Cl)c3)c21 | 0% | 0% | 7% | 0% | 45% | 0% | 0% | 4% | 60% | 0% | 0% | 0% | 1% | 0% | 31% | 0% | 23% | 0% | 15% | 0%
CN(c1cccc(CNc2nc(Nc3ccc4c(c3)CC(=O)N4)ncc2C(F)(F)F)c1)S(C)(=O)=O | 76% | 0% | 4% | 0% | 73% | 0% | 31% | 90.2% | 0% | 8% | 20% | 0% | 37% | 0% | 43% | 0% | 16% | 0% | 70% | 0%
CS(=O)(=O)Nc1ccc(-c2ccnc3[nH]ccc23)cc1 [GSK993273] | 40% | 0% | 0% | 0% | 77% | 0% | 75% | 81% | 5% | 15% | 0% | 24% | 52% | 0% | 33% | 27% | 0% | 0% | 10% | 16%
COc1cccc(OC)c1C(=O)Nc1cccc(-c2nn3ccccc3c2-c2ccnc(Nc3cccc(F)c3)n2)c1 [GSK361065] | 91.2% | 0% | 21% | 0% | 28% | 0% | 4% | 29% | 26% | 0% | 92% | 11% | 3% | 16% | 16% | 62% | 15% | 60% | 61% | 26%
Nc1nccc(-c2ccc3c(N)n[nH]c3c2)n1 [GSK1034945] | 35% | 0% | 0% | 0% | 67% | 0% | 55% | 29% | 0% | 0% | 0% | 1% | 0% | 0% | 8% | 62% | 0% | 0% | 20% | 13%
O=C(NOCC1CC1)c1cc(Br)c(F)c(F)c1Nc1ccc(I)cc1Cl | 0% | 0% | 2% | 0% | 0% | 0% | 0% | 20% | 0% | 0% | 0% | 0% | 13% | 0% | 0% | 0% | 27% | 0% | 5% | 0%
CC(=O)c1c(-c2ccncc2)[nH]c(-c2ccncc2)c1C [GW493036] | 0% | 0% | 0% | 0% | 24% | 16% | 0% | 28% | 0% | 0% | 10% | 20% | 24% | 0% | 19% | 63% | 0% | 0% | 0% | 0%
O=C(Nc1cccc(C(F)(F)F)c1)c1cccc(Oc2ccc3nccn3n2)c1 | 0% | 1% | 17% | 0% | 3% | 0% | 4% | 7% | 22% | 8% | 0% | 2% | 14% | 26% | 4% | 4% | 9% | 0% | 12% | 7%
C[C@@H](Oc1cc(-n2cnc3cc(-c4cnn(C)c4)ccc32)sc1C(N)=O)c1ccccc1Cl [GSK580432] | 98.4% | 0% | 84% | 0% | 98.2% | 42% | 85% | 51% | 0% | 3% | 0% | 10% | 92.3% | 0% | 0% | 0% | 0% | 0% | 0% | 0%
Cc1ccc(C(=O)Nc2ccc(Oc3ccc4nc(NC(=O)C5CC5)cn4c3)c(F)c2)c(=O)n1-c1ccccc1 | 0% | 0% | 11% | 0% | 0% | 23% | 25% | 17% | 24% | 0% | 3% | 25% | 59% | 0% | 0% | 0% | 0% | 0% | 44% | 55%
CCN1CCN(CCCC(=O)Nc2n[nH]c3nc(-c4ccc(O)cc4)c(Br)cc23)CC1 [SB-731579] | 0% | 0% | 0% | 0% | 0% | 0% | 13% | 2% | 0% | 0% | 0% | 0% | 0% | 0% | 11% | 53% | 65% | 66% | 0% | 0%
C[C@@H]1CNc2c(sc3ccc4nc(-c5ccncc5)ccc4c23)C(=O)N1 | 53% | 11% | 1% | 0% | 23% | 0% | 31% | 13% | 60% | 0% | 6% | 0% | 11% | 0% | 62% | 75% | 0% | 0% | 9% | 0%
CSc1nccc(-c2c(-c3ccc(F)cc3)ncn2CCCN2CCOCC2)n1.Cl [SB-217146] | 0% | 1% | 10% | 35% | 0% | 0% | 0% | 0% | 0% | 0% | 0% | 0% | 5% | 3% | 3% | 0% | 45% | 6% | 33% | 2%

— PMC5540273 (PLoS ONE, 2017)
